Experimental data as given in PubChem BioAssay AID1159580 (chemical genetic matrix, 2015).
The whole screen tested about 5,500 compounds, of which about 2,000 (36%) were called active. Roughly 18% stayed inconclusive and do not appear here. No stated cut-off is given here; in the data, active means normalized growth mostly below about 0.91 (no sharp cut-off); inconclusive means no clear call, values can overlap the other calls; inactive means mostly above about 0.92. The list shows a part of the results.

Test: chemical genetic growth profiling, strain panel (AID 1159580);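 further: tested at 20 µM; growth read once vehicle control cultures reached saturation at 30 °C; 1 = growth at the plate median or of vehicle wells; lower values mean less growth of the strain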
Conditions: growth OD

Measured: normalized growth

CCOc1ccc(NC(C)=O)cc1
inactive: S. cerevisiae deletion strains, locus YJR075W, strain HOC1, hits give low values 1.02 | S. cerevisiae deletion strains, locus YKL009W, strain mrt4, hits give low values 0.978 | S. cerevisiae deletion strains, locus YKL068W, hits give low values 0.976 | S. cerevisiae deletion strains, locus YKL085W, strain MDH1 (second series), hits give low values 0.985 | S. cerevisiae deletion strains, locus YKL085W, strain MDH1, hits give low values 0.985 | S. cerevisiae deletion strains, locus YKL160W, strain elf1, hits give low values 1.02 | S. cerevisiae deletion strains, locus YKL190W, strain CNB1, hits give low values 0.994 | S. cerevisiae deletion strains, locus YKR001C, strain vps1, hits give low values 0.98 | S. cerevisiae deletion strains, locus YKR026C, strain gcn3, hits give low values 1.01 | S. cerevisiae deletion strains, locus YKR091W, strain srl3, hits give low values 1.01 | S. cerevisiae deletion strains, locus YLL001W, strain dnm1, hits give low values 1.01 | S. cerevisiae deletion strains, locus YLL026W, hits give low values 1.01 | S. cerevisiae deletion strains, locus YLL041C, strain sdh2, hits give low values 1.02 | S. cerevisiae deletion strains, locus YLR027C, strain aat2, hits give low values 1.01 | S. cerevisiae deletion strains, locus YLR039C, strain RIC1, hits give low values 1.01 | S. cerevisiae deletion strains, locus YLR058C, strain SHM2, hits give low values 0.994 | S. cerevisiae deletion strains, locus YLR102C, strain apc9, hits give low values 0.976 | S. cerevisiae deletion strains, locus YLR113W, strain HOG1, hits give low values 0.997 | S. cerevisiae deletion strains, locus YLR221C, strain rsa3, hits give low values 0.999 | S. cerevisiae deletion strains, locus YLR258W, strain gsy2, hits give low values 1.02 | S. cerevisiae deletion strains, locus YLR262C, strain YPT6 (second series), hits give low values 1.03 | S. cerevisiae deletion strains, locus YLR262C, strain YPT6, hits give low values 0.999 | S. cerevisiae deletion strains, locus YLR268W, strain sec22, hits give low values 1.01 | S. cerevisiae deletion strains, locus YLR320W, strain mms22, hits give low values 1 | S. cerevisiae deletion strains, locus YLR330W, strain CHS5, hits give low values 0.993 | S. cerevisiae deletion strains, locus YLR342W, strain FKS1 (second series), hits give low values 0.957 | S. cerevisiae deletion strains, locus YLR342W, strain FKS1, hits give low values 1.03 | S. cerevisiae deletion strains, locus YLR357W, strain rsc2, hits give low values 1.01 | S. cerevisiae deletion strains, locus YLR370C, strain arc18, hits give low values 1.01 | S. cerevisiae deletion strains, locus YLR371W, strain rom2, hits give low values 0.962 | S. cerevisiae deletion strains, locus YLR384C, strain iki3, hits give low values 1.02 | S. cerevisiae deletion strains, locus YLR418C, strain cdc73, hits give low values 1 | S. cerevisiae deletion strains, locus YML016C, strain PPZ1, hits give low values 0.996 | S. cerevisiae deletion strains, locus YML032C, strain rad52, hits give low values 0.994 | S. cerevisiae deletion strains, locus YML120C, strain ndi1, hits give low values 1.02 | S. cerevisiae deletion strains, locus YML124C, strain tub3, hits give low values 0.99 | S. cerevisiae deletion strains, locus YMR058W, strain fet3, hits give low values 1.01 | S. cerevisiae deletion strains, locus YMR078C, strain ctf18, hits give low values 0.991 | S. cerevisiae deletion strains, locus YMR125W, strain sto1, hits give low values 1.02 | S. cerevisiae deletion strains, locus YMR129W, hits give low values 1.01 | S. cerevisiae deletion strains, locus YMR205C, strain PFK2, hits give low values 1.03 | S. cerevisiae deletion strains, locus YMR223W, strain ubp8, hits give low values 0.988 | S. cerevisiae deletion strains, locus YMR231W, strain pep5, hits give low values 1.01 | S. cerevisiae deletion strains, locus YMR263W, strain SAP30, hits give low values 1.01 | S. cerevisiae deletion strains, locus YMR307W, strain GAS1, hits give low values 0.978 | S. cerevisiae deletion strains, locus YNL067W, strain RPL9B, hits give low values 1.03 | S. cerevisiae deletion strains, locus YNL071W, strain lat1, hits give low values 1.01 | S. cerevisiae deletion strains, locus YNL128W, strain TEP1, hits give low values 1.02 | S. cerevisiae deletion strains, locus YNL153C, strain GIM3, hits give low values 1.01 | S. cerevisiae deletion strains, locus YNL183C, strain NPR1, hits give low values 0.995 | S. cerevisiae deletion strains, locus YNL209W, strain ssb2, hits give low values 1.02 | S. cerevisiae deletion strains, locus YNL233W, strain BNI4, hits give low values 1.01 | S. cerevisiae deletion strains, locus YNL248C, strain rpa49, hits give low values 1.02 | S. cerevisiae deletion strains, locus YNL250W, strain rad50, hits give low values 0.991 | S. cerevisiae deletion strains, locus YNL271C, strain bni1, hits give low values 0.972 | S. cerevisiae deletion strains, locus YNL298W, strain CLA4, hits give low values 0.989 | S. cerevisiae deletion strains, locus YNL307C, strain MCK1, hits give low values 0.991 | S. cerevisiae deletion strains, locus YNL322C, strain KRE1 (second series), hits give low values 1.01 | S. cerevisiae deletion strains, locus YNL322C, strain KRE1, hits give low values 1 | S. cerevisiae deletion strains, locus YNR049C, strain mso1, hits give low values 1.02 | S. cerevisiae deletion strains, locus YNR052C, strain pop2, hits give low values 0.987 | S. cerevisiae deletion strains, locus YOL006C, strain TOP1, hits give low values 1.15 | S. cerevisiae deletion strains, locus YOL012C, strain htz1 1.55 | S. cerevisiae deletion strains, locus YOL147C, strain pex11, hits give low values 0.993 | S. cerevisiae deletion strains, locus YOR001W, strain rrp6, hits give low values 1.02 | S. cerevisiae deletion strains, locus YOR061W, strain CKA2, hits give low values 0.996 | S. cerevisiae deletion strains, locus YOR069W, strain VPS5, hits give low values 1.07 | S. cerevisiae deletion strains, locus YOR070C, strain gyp1, hits give low values 1.02 | S. cerevisiae deletion strains, locus YOR080W, strain dia2, hits give low values 1.02 | S. cerevisiae deletion strains, locus YOR083W, strain WHI5, hits give low values 1.02 | S. cerevisiae deletion strains, locus YOR106W, strain vam3, hits give low values 1.01 | S. cerevisiae deletion strains, locus YOR136W, strain idh2, hits give low values 0.996 | S. cerevisiae deletion strains, locus YOR144C, strain elg1, hits give low values 0.997 | S. cerevisiae deletion strains, locus YOR184W, strain ser1, hits give low values 0.973 | S. cerevisiae deletion strains, locus YOR231W, strain MKK1, hits give low values 0.978 | S. cerevisiae deletion strains, locus YOR265W, strain rbl2, hits give low values 1.01 | S. cerevisiae deletion strains, locus YOR270C, strain vph1, hits give low values 1.02 | S. cerevisiae deletion strains, locus YOR290C, strain snf2, hits give low values 1.01 | S. cerevisiae deletion strains, locus YOR316C, strain cot1, hits give low values 0.983 | S. cerevisiae deletion strains, locus YPL051W, strain arl3, hits give low values 1 | S. cerevisiae deletion strains, locus YPL055C, strain LGE1, hits give low values 1.05 | S. cerevisiae deletion strains, locus YPL078C, strain atp4, hits give low values 1.01 | S. cerevisiae deletion strains, locus YPL106C, strain sse1, hits give low values 1.02 | S. cerevisiae deletion strains, locus YPL240C, strain hsp82, hits give low values 1.02 | S. cerevisiae deletion strains, locus YPL241C, strain CIN2, hits give low values 1.04 | S. cerevisiae deletion strains, locus YPL256C, strain CLN2, hits give low values 1.01 | S. cerevisiae deletion strains, locus YPR119W, strain clb2, hits give low values 0.989 | S. cerevisiae deletion strains, locus YPR141C, strain kar3, hits give low values 0.993 | S. cerevisiae deletion strains, locus YPR163C, strain tif3, hits give low values 0.995 | S. cerevisiae deletion strains, locus YPR167C, strain met16, hits give low values 0.978 | S. cerevisiae deletion strains, strain wtn01, hits give low values 0.989 | S. cerevisiae strains, strain wild type, hits give low values 0.992
